The source made the active and inactive calls. Rule for the calls: active = hit-call score of the fitted dose curve at least 0.9, where 1 is the maximum; inactive = score below 0.9.
What was measured:
[1] = target: CCAAT/enhancer-binding protein beta (Homo sapiens) (UniProt P17676); test: ATG_C_EBP_CIS: Attagene CIS-FACTORIAL HepG2 Assay for human CCAAT/Enhancer Binding Protein (C/EBP) beta (AID 2282927); details: HepG2 Attagene cis-factorial transcription factor reporter; actives raise or lower the signal
In short: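 HepG2 transiently transfected with multiplexed reporter units under cis-regulatory promoters reporting endogenous C/EBPb activity. After 24 h exposure, reporter mRNA assayed by RT-PCR, fluorescent labelling, HpaI digestion and capillary electrophoresis; bidirectional fitting versus DMSO.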

[2] = ATG_CMV_CIS: Attagene CIS-FACTORIAL HepG2 Assay for human CMV (Internal Marker) (AID 2282928); details: HepG2 CMV promoter reporter, transcription factor profiling; actives raise or lower the signal;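 note: endpoint acts as a background internal control marker rather than a target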
In short: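 After transient transfection of HepG2 with reporter transcription units driven by cis-regulatory promoters, cells receive test chemical for 24 h. Labeled reporter amplicons, digested with HpaI, are sized and quantified by capillary electrophoresis against DMSO.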

[3] = ATG_DR4_LXR_CIS: Attagene CIS-FACTORIAL HepG2 Assay for human Liver X Receptor (LXR), DR4 submotif (AID 2282929); details: HepG2 Attagene DR4 cis-reporter, mRNA transcription; actives raise or lower the signal
In short: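 Readout: reporter transcript fluorescence after RT-PCR and capillary electrophoresis, fitted bidirectionally against DMSO controls. Human HepG2 liver cells carried transiently transfected multiplexed reporter constructs; endogenous transcription factor activity measured 24 h post-dosing.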

[4] = target: Aryl hydrocarbon receptor (Homo sapiens) (UniProt P35869); test: ATG_Ahr_CIS: Attagene CIS-FACTORIAL HepG2 Assay for human Aryl Hydrocarbon Receptor (Ahr) (AID 2282930); details: HepG2 AhR cis-factorial reporter transcription; actives raise or lower the signal
In short: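 HepG2 cells transiently transfected with cis-element-driven multiplexed reporter units; endogenous AhR activity read as reporter mRNA 24 h after dosing, via RT-PCR, 6-FAM labelling, HpaI digestion and capillary electrophoresis. Bidirectional fit relative to DMSO.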

[5] = ATG_AP_1_CIS: Attagene CIS-FACTORIAL HepG2 Assay for human Activator Protein 1 (AP-1) (AID 2282931); details: HepG2 Attagene cis-factorial AP-1 reporter mRNA; actives raise or lower the signal
In short: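 Reporter transcripts were measured 24 h after dosing by RT-PCR and capillary electrophoresis of fluorescent fragments. Cells: HepG2 carrying transfected cis-regulated reporter constructs reading endogenous factor activity. Gain or loss fitted against DMSO.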

[6] = ATG_AP_2_CIS: Attagene CIS-FACTORIAL HepG2 Assay for human Activator Protein 2 (AP-2) (AID 2282932); details: HepG2 AP-2 cis-reporter, Attagene transcription factor profiling; actives raise or lower the signal
In short: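 HepG2 cells transiently transfected with cis-element reporter units and exposed for 24 h. Reporter mRNA measured by RT-PCR, FAM labelling, HpaI digestion and capillary electrophoresis. Changes in either direction fitted relative to DMSO.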

[7] = ATG_BRE_CIS: Attagene CIS-FACTORIAL HepG2 Assay for human Bone Morphogenetic Protein (BMP) Response Element (BRE) (AID 2282933); details: HepG2 BMP response element reporter, Attagene transcription factor profiling; actives raise or lower the signal
In short: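 Read-out: reporter mRNA induction quantified by RT-PCR and capillary electrophoresis after 24 h chemical exposure of transfected HepG2 cells. Endogenous factor activity on the BMP response element; gain or loss fitted against DMSO baseline.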

[8] = target: Transcription factor E2F1 (Homo sapiens) (UniProt Q01094); test: ATG_E2F_CIS: Attagene CIS-FACTORIAL HepG2 Assay for human E2F Transcription Factor 1 (AID 2282935); details: HepG2 Attagene cis-reporter, E2F reporter RNA transcripts; actives raise or lower the signal
In short: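 Endogenous E2F1 activity read through cis-promoter reporter units transfected into HepG2. After 24 h compound treatment, reporter mRNA measured by RT-PCR, HpaI digestion and capillary electrophoresis. Bidirectional fit versus DMSO.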

[9] = ATG_E_Box_CIS: Attagene CIS-FACTORIAL HepG2 Assay for human Enhancer Box (E-box) (AID 2282936); details: HepG2 E-box cis-reporter transcription, actives raise or lower the signal
In short: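 HepG2 cells transiently transfected with multiplexed cis-element reporter units, dosed 24 h; reporter mRNA quantified by RT-PCR, 6-FAM labelling, HpaI digestion and capillary electrophoresis. E-box (USF1) signal fitted bidirectionally vs DMSO.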

[10] = ATG_M_61_CIS: Attagene CIS-FACTORIAL HepG2 Assay for M61 Transcription Factor (Internal Marker) (AID 2282937); details: HepG2 Attagene CIS-FACTORIAL M61 internal marker reporter; actives raise or lower the signal
In short: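 Readout: fluorescent reporter mRNA fragments resolved by capillary electrophoresis after RT-PCR. Transiently transfected human HepG2 cells carried MRTU constructs reporting endogenous TF activity; 24 h chemical exposure; gain or loss of signal fitted relative to DMSO.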

[11] = ATG_EGR_CIS: Attagene CIS-FACTORIAL HepG2 Assay for human Early Growth Response 1 (EGR1) (AID 2282938); details: HepG2 Attagene CIS-FACTORIAL EGR reporter mRNA; actives raise or lower the signal
In short: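 Read-out: fluorescent reporter-mRNA fragments resolved by capillary electrophoresis after RT-PCR, 24 h post-dose in transiently transfected HepG2. Endogenous transcription-factor activity reported via cis-element-regulated reporter units; gain or loss fitted relative to DMSO.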

[12] = ATG_M_19_CIS: Attagene CIS-FACTORIAL HepG2 Assay for M19 Transcription Factor (Internal Marker) (AID 2282939); details: HepG2 Attagene CIS-FACTORIAL M19 internal marker reporter; actives raise or lower the signal
In short: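 Readout: fluorescent reporter-transcript fragments by capillary electrophoresis after RT-PCR. Human HepG2 liver cells carried transfected MRTU constructs reporting endogenous transcription-factor activity; exposure 24 h. Gain or loss of signal fitted relative to DMSO.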

[13] = ATG_ERE_CIS: Attagene CIS-FACTORIAL HepG2 Assay for Estrogen Response Element (ERE) (AID 2282940); details: HepG2 ERE cis-reporter, Attagene RNA transcript; actives raise or lower the signal
In short: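 Readout: reporter mRNA induction by RT-PCR, FAM-labelled primer extension, HpaI digestion and capillary electrophoresis, 24 h after dosing transfected HepG2 cells. Endogenous transcription factors act on cis-element-regulated reporters. Gain or loss fitted against DMSO.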

[14] = ATG_Ets_CIS: Attagene CIS-FACTORIAL HepG2 Assay for human Erythroblast Transformation Specific (ETS) (AID 2282941); details: HepG2 ETS cis-reporter transcription, actives raise or lower the signal
In short: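 Human HepG2 hepatoma cells were transiently transfected with promoter-driven reporter constructs and treated for 24 hours. Reporter transcripts were quantified by RT-PCR with fluorescent primer extension; bidirectional curve fitting used DMSO as reference.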

[15] = target: Hepatocyte nuclear factor 3-beta (Homo sapiens) (UniProt Q9Y261); test: ATG_FoxA2_CIS: Attagene CIS-FACTORIAL HepG2 Assay for human Forkhead box A2 (FOXA2) (AID 2282942); details: HepG2 cis-reporter transcription factor activity, 24 h; actives raise or lower the signal
In short: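 Readout: fluorescent reporter transcripts resolved by capillary electrophoresis after RT-PCR. Transiently transfected HepG2, 24 h compound exposure, endogenous TF activity at cis promoter elements. Gain or loss of signal fitted relative to DMSO.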

[16] = ATG_FoxO_CIS: Attagene CIS-FACTORIAL HepG2 Assay for human Forkhead box O (FoxO) (AID 2282943); details: HepG2 Attagene cis-reporter, FoxO element, mRNA; actives raise or lower the signal
In short: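 HepG2 cells transiently transfected with cis-element-driven reporter units report endogenous FoxO activity. After 24 h chemical exposure, reporter mRNA quantified by RT-PCR, fluorescent labeling, HpaI digestion and capillary electrophoresis; bidirectional fit versus DMSO.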

[17] = ATG_GATA_CIS: Attagene CIS-FACTORIAL HepG2 Assay for human GATA Binding Protein (AID 2282944); details: HepG2 GATA cis-element reporter, Attagene multiplex mRNA; actives raise or lower the signal
In short: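 Read-out: fluorescent reporter mRNA fragments resolved by capillary electrophoresis after RT-PCR. Human liver HepG2 cells carried transiently transfected cis-regulated reporter constructs; chemicals incubated 24 h; gain or loss of signal fitted relative to DMSO.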

[18] = ATG_GLI_CIS: Attagene CIS-FACTORIAL HepG2 Assay for human Zinc Finger Protein GLI1 (AID 2282945); details: HepG2, Attagene cis-factorial reporter mRNA, GLI element; actives raise or lower the signal
In short: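 Transiently transfected HepG2 cells report endogenous transcription factor activity via cis-element-driven reporter units. After 24 h compound exposure, reporter mRNA was measured by RT-PCR with capillary electrophoresis; bidirectional fitting against DMSO baseline.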

[19] = target: Retinoic acid receptor alpha (Homo sapiens) (UniProt P10276); test: ATG_DR5_RAR_CIS: Attagene CIS-FACTORIAL HepG2 Assay for human Retinoic Acid Receptor Alpha (RARE), DR5 submotif (AID 2282934); details: HepG2 Attagene cis-factorial RARE DR5 reporter, mRNA; actives raise or lower the signal;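 for AC50: reporter responds to endogenous RAR alpha beta and gamma in HepG2 not RARA alone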
In short: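 HepG2 cells transiently transfected with multiplexed reporter units; DR5 cis-element drives reporter through endogenous transcription factors. After 24 h dosing, reporter mRNA quantified by RT-PCR, fluorescent labeling, HpaI digestion and capillary electrophoresis; bidirectional fitting versus DMSO.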

[20] = target: Bile acid receptor (Homo sapiens) (UniProt Q96RI1); test: ATG_IR1_CIS: Attagene CIS-FACTORIAL HepG2 Assay for human Nuclear Receptor Subfamily 1 Group H Member 4 (NR1H4), IR1 submotif (AID 2282946); details: IR1 reporter transcription, actives raise or lower the signal
In short: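 HepG2 cells transiently transfected with multiple cis-promoter-driven reporter units to measure endogenous transcription factor activity; 24 h exposure. Reporter mRNA read by RT-PCR, FAM labelling, HpaI digestion and capillary electrophoresis. Bidirectional fit versus DMSO.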

Measured: AC50

Chain of Retinoic acid receptor alpha (Homo sapiens) (P10276 whole entry, looked up): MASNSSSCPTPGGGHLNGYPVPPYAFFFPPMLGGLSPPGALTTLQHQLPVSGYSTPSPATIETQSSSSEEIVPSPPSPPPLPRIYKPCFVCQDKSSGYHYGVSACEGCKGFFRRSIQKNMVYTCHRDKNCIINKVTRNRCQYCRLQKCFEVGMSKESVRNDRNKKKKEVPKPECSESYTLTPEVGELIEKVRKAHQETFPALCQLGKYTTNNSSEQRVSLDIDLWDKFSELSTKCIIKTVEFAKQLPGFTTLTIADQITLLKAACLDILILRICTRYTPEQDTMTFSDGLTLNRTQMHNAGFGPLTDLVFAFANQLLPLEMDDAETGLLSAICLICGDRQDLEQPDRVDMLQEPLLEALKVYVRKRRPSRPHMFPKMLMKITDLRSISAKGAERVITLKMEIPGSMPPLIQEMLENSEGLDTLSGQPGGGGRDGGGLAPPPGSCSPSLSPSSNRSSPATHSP
Chain of Aryl hydrocarbon receptor (Homo sapiens) (P35869 whole entry, looked up): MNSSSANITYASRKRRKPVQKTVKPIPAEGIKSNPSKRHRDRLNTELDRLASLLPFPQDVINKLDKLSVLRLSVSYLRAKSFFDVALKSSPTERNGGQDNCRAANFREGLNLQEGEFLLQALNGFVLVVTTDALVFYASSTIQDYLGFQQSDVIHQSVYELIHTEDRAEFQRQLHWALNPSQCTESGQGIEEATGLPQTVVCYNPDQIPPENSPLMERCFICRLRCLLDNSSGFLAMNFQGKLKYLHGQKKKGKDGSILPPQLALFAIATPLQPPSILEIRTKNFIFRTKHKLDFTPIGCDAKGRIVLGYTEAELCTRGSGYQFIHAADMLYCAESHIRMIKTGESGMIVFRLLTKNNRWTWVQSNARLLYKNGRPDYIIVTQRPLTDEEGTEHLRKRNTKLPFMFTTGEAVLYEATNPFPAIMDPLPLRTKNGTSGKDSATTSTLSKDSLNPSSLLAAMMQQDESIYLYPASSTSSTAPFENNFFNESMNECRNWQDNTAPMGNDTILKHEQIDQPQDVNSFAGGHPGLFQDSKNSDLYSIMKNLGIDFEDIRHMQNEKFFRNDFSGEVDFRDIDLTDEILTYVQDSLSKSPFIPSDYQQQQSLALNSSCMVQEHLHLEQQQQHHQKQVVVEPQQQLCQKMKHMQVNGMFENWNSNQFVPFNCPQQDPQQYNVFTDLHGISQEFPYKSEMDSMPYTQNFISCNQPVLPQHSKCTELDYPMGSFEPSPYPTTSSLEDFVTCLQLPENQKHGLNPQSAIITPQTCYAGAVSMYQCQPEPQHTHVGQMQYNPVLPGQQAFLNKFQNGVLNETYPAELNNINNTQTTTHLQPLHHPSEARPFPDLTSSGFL
Chain of Hepatocyte nuclear factor 3-beta (Homo sapiens) (Q9Y261 whole entry, looked up): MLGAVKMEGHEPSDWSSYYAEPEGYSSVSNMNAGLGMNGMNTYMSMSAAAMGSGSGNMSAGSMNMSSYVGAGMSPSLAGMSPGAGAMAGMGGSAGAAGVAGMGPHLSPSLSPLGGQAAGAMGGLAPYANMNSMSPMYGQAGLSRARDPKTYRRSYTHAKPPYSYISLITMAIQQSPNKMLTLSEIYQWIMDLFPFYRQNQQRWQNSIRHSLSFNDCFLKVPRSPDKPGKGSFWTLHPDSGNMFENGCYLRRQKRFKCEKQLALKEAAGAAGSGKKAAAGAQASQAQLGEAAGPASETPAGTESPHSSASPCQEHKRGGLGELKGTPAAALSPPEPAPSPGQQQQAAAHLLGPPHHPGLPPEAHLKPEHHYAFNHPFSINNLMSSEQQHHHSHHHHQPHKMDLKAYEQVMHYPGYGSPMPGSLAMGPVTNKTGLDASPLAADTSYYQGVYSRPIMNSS
Chain of Transcription factor E2F1 (Homo sapiens) (Q01094 whole entry, looked up): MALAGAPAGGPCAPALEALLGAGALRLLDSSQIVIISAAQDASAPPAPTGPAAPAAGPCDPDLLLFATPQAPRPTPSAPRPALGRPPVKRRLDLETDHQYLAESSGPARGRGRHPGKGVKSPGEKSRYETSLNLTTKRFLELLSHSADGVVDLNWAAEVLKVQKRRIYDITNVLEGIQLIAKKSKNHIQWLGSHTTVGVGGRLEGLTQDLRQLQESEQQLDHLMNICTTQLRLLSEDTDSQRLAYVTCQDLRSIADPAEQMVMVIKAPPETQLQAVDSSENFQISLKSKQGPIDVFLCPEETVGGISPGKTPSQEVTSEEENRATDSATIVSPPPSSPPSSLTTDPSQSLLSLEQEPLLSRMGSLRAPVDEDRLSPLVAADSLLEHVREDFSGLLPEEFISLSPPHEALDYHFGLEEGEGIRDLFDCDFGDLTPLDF
Chain of CCAAT/enhancer-binding protein beta (Homo sapiens) (P17676 whole entry, looked up): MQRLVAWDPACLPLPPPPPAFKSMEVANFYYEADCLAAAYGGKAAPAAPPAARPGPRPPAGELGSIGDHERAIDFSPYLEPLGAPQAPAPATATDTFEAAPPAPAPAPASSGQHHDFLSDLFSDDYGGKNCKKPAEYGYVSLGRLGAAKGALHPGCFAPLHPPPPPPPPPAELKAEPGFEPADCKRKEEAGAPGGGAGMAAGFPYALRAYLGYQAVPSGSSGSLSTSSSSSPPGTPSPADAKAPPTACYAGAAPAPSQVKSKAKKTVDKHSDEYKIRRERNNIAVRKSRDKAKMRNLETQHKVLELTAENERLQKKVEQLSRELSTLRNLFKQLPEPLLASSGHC
Chain of Bile acid receptor (Homo sapiens) (Q96RI1 whole entry, looked up): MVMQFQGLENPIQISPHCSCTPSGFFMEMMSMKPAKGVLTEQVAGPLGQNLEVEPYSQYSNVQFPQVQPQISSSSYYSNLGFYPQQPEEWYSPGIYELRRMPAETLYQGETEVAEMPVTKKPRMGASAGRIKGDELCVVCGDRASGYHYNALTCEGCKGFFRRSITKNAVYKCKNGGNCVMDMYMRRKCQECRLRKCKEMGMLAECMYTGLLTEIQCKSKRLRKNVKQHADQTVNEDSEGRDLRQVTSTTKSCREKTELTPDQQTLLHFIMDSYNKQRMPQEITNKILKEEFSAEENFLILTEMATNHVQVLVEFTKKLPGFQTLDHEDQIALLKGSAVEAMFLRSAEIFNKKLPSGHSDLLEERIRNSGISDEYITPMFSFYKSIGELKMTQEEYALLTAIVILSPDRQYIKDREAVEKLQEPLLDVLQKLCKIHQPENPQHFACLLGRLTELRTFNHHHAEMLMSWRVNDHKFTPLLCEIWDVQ

COc1ccc(C=O)cc1
not listed: [19] | [20]
inactive: all other assays above

O=Cc1cccc(Oc2ccccc2)c1
not listed: [12] | [14] | [20]
inactive: all other assays above

CCCCC(CC)CO[N+](=O)[O-] (stereo not given)
active: [19] 99.5 µM
not listed: [12] | [13] | [15] | [20]
inactive: all other assays above

CC(=[OH+])/C=C(/C)[O-].CC(=[OH+])/C=C(/C)[O-].CC(=[OH+])/C=C(/C)[O-].[Fe]
not listed: [15] | [19]
inactive: all other assays above

CC1(C)CCC(Cc2ccc(Cl)cc2)C1(O)Cn1cncn1 (stereo not given)
active: [3] 56.7 µM | [4] 4.7 µM | [5] 33.4 µM | [7] 52.3 µM | [13] 7.52 µM
not listed: [19]
inactive: all other assays above

C1CCC(NC2CCCCC2)CC1
active: [13] 28.8 µM
not listed: [19] | [20]
inactive: all other assays above

ClCc1cccnc1
active: [11] 58.6 µM
not listed: [14] | [15] | [19]
inactive: all other assays above

CCC(=O)c1ccccc1
not listed: [12] | [15] | [19]
inactive: all other assays above

CN(CCCC(=O)c1cccnc1)N=O
not listed: [12] | [15] | [17] | [19]
inactive: all other assays above

CCCCOCCOC(C)=O
not listed: [12] | [13] | [19]
inactive: all other assays above

CC(=O)C(Cl)C(=O)N(C)C (stereo not given)
active: [14] 100 µM
not listed: [12] | [13] | [19] | [20]
inactive: all other assays above

ClC1=C(Cl)[C@]2(Cl)[C@H]3[C@H]([C@H]4C=C[C@H]3C4)[C@@]1(Cl)C2(Cl)Cl
active: [3] 10.2 µM | [13] 9.92 µM
not listed: [14] | [15] | [17] | [19] | [20]
inactive: all other assays above

C=CCc1ccc(OC)cc1
not listed: [13] | [19] | [20]
inactive: all other assays above

COc1ccc(C=O)cc1OC
not listed: [7] | [13] | [17] | [20]
inactive: all other assays above

CC(=[OH+])/C=C(/C)[O-].CC(=[OH+])/C=C(/C)[O-].CC(=[OH+])/C=C(/C)[O-].[Al]
not listed: [13] | [19]
inactive: all other assays above

From PubChem BioAssay (EPA / NIEHS)
